Source: PubChem BioAssay (NCI)
About 83,000 compounds went through this panel and 20% of them were active in at least one assay; those are over-represented in the sample as a whole.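 How to read the values: 0–100, growth inhibition (40 = 60% inhibited); 0, no net growth; -100 to 0, cell death (-40 = 40% of starting cells died; -100 = all dead).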 Calls of active or inactive are those of the source. How the source made its calls: active means growth percent below 10; inactive means the rest.

What was measured:
Assay in all cases: NCI-60 one-dose screen, 48 h (100 = growth as untreated, 0 = no growth, -100 = all killed)
SR leukemia = conditions: 10 µM unless noted
RPMI-8226 leukemia = conditions: 10 µM unless noted
OVCAR-8 ovarian = conditions: 10 µM unless noted
OVCAR-5 ovarian = conditions: 10 µM unless noted
OVCAR-4 ovarian = conditions: 10 µM unless noted
SK-OV-3 ovarian = conditions: 10 µM unless noted
IGROV1 ovarian = conditions: 10 µM unless noted
OVCAR-3 ovarian = conditions: 10 µM unless noted
HS 578T breast = conditions: 10 µM
NCI/ADR-RES ovarian = conditions: 10 µM unless noted
T-47D breast = conditions: 10 µM unless noted
BT-549 breast = conditions: 10 µM unless noted
MDA-MB-435 melanoma = conditions: 10 µM unless noted
SW-620 colon = conditions: 10 µM unless noted
MCF7 breast = conditions: 10 µM unless noted
HCT-116 colon = conditions: 10 µM unless noted
HCC-2998 colon = conditions: 10 µM unless noted
KM12 colon = conditions: 10 µM unless noted

For `COc1cccc(Cn2c(-c3nonc3NC(C)=O)nc3ccccc32)c1`, the growth (SR leukemia) was 16.3% (inactive), the growth (RPMI-8226 leukemia) was 28.4% (inactive) and the growth (OVCAR-8 ovarian) was 50.9% (inactive). The growth (OVCAR-5 ovarian) was 39.2% (inactive), the growth (OVCAR-4 ovarian) was 79.9% (inactive) and the growth (SK-OV-3 ovarian) was 16.9% (inactive). For the same compound, the growth (IGROV1 ovarian) was 56.8% (inactive), the growth (OVCAR-3 ovarian) was 69.5% (inactive) and the growth (HS 578T breast) was 23.6% (inactive). The growth (NCI/ADR-RES ovarian) was 30.3% (inactive), the growth (T-47D breast) was 42.3% (inactive) and the growth (BT-549 breast) was 41.6% (inactive). The growth (MDA-MB-435 melanoma) was -35% (active), the growth (SW-620 colon) was 28.7% (inactive) and the growth (MCF7 breast) was 47.4% (inactive). The growth (HCT-116 colon) was 42.7% (inactive), the growth (HCC-2998 colon) was 49.3% (inactive) and the growth (KM12 colon) was 30.4% (inactive).

In the case of `CCC(C)C1NC(=O)c2nc(oc2-c2ccccc2)-c2csc(n2)-c2csc(n2)-c2nc(oc2C)-c2coc(n2)CNC(=O)C(C(C)CC)NC1=O` (centres undefined), the growth (SR leukemia) is reported as -47.8% (active), the growth (RPMI-8226 leukemia) is reported as -63.5% (active) and the growth (OVCAR-8 ovarian) is reported as -62% (active). The growth (OVCAR-5 ovarian) was -86.1% (active), the growth (OVCAR-4 ovarian) was -80.6% (active) and the growth (SK-OV-3 ovarian) was -89.2% (active). The growth (IGROV1 ovarian) was -71.5% (active), the growth (OVCAR-3 ovarian) was -88% (active) and the growth (HS 578T breast) was -57.3% (active). For the same compound, the growth (NCI/ADR-RES ovarian) was 12.3% (inactive), the growth (T-47D breast) was -62.5% (active) and the growth (BT-549 breast) was -78.4% (active). The growth (MDA-MB-435 melanoma) was -87.5% (active), the growth (SW-620 colon) was -82.6% (active) and the growth (MCF7 breast) was -68.6% (active). The growth (HCT-116 colon) was -59% (active), the growth (HCC-2998 colon) was -80.1% (active) and the growth (KM12 colon) was -73.9% (active).

In the case of `CCCCn1c(C)nc2ccc(Nc3nc(Cl)nc4nc[nH]c34)cc21`, the growth (SR leukemia) is reported as 42.5% (inactive), the growth (RPMI-8226 leukemia) is reported as 43.7% (inactive) and the growth (OVCAR-8 ovarian) is reported as 78.2% (inactive). The growth (OVCAR-5 ovarian) was 74.5% (inactive), the growth (OVCAR-4 ovarian) was 68.4% (inactive) and the growth (SK-OV-3 ovarian) was 77% (inactive). For the same compound, the growth (IGROV1 ovarian) was 68.2% (inactive), the growth (OVCAR-3 ovarian) was 62.7% (inactive) and the growth (HS 578T breast) was 6.13% (active). For the same compound, the growth (NCI/ADR-RES ovarian) was 101% (inactive), the growth (T-47D breast) was 33.9% (inactive) and the growth (BT-549 breast) was 47.8% (inactive). The growth (MDA-MB-435 melanoma) was 77.2% (inactive), the growth (SW-620 colon) was 78.6% (inactive) and the growth (MCF7 breast) was 76.5% (inactive). For the same compound, the growth (HCT-116 colon) was 67.7% (inactive), the growth (HCC-2998 colon) was 94% (inactive) and the growth (KM12 colon) was 77.5% (inactive).

For `Fc1ccc2nc(-c3ccc(-c4noc(-c5ccc(Cl)cc5)n4)cc3)[nH]c2c1`, the growth (SR leukemia) was 95.6% (inactive), the growth (RPMI-8226 leukemia) was 106% (inactive) and the growth (OVCAR-8 ovarian) was 108% (inactive). The growth (OVCAR-5 ovarian) was 113% (inactive), the growth (OVCAR-4 ovarian) was 114% (inactive) and the growth (SK-OV-3 ovarian) was 113% (inactive). For the same compound, the growth (IGROV1 ovarian) was 115% (inactive), the growth (OVCAR-3 ovarian) was 105% (inactive) and the growth (HS 578T breast) was 108% (inactive). For the same compound, the growth (NCI/ADR-RES ovarian) was 100% (inactive), the growth (T-47D breast) was 92.9% (inactive) and the growth (BT-549 breast) was 93.9% (inactive). The growth (MDA-MB-435 melanoma) was 105% (inactive), the growth (SW-620 colon) was 107% (inactive) and the growth (MCF7 breast) was 105% (inactive). For the same compound, the growth (HCT-116 colon) was 95.6% (inactive), the growth (HCC-2998 colon) was 106% (inactive) and the growth (KM12 colon) was 93.1% (inactive).

For `N#CC1=C(N)Oc2nc[nH]c(=O)c2C1c1cccs1` (centres undefined), the growth (SR leukemia) was 92% (inactive), the growth (RPMI-8226 leukemia) was 100% (inactive) and the growth (OVCAR-8 ovarian) was 98.3% (inactive). For the same compound, the growth (OVCAR-5 ovarian) was 100% (inactive), the growth (OVCAR-4 ovarian) was 90.9% (inactive) and the growth (SK-OV-3 ovarian) was 105% (inactive). For the same compound, the growth (IGROV1 ovarian) was 111% (inactive), the growth (OVCAR-3 ovarian) was 108% (inactive) and the growth (HS 578T breast) was 112% (inactive). The growth (NCI/ADR-RES ovarian) was 113% (inactive), the growth (T-47D breast) was 95.2% (inactive) and the growth (BT-549 breast) was 103% (inactive). For the same compound, the growth (MDA-MB-435 melanoma) was 101% (inactive), the growth (SW-620 colon) was 102% (inactive) and the growth (MCF7 breast) was 97.1% (inactive). For the same compound, the growth (HCT-116 colon) was 106% (inactive), the growth (HCC-2998 colon) was 114% (inactive) and the growth (KM12 colon) was 108% (inactive).

With `O=C(Oc1c(Cl)c(Cl)c(Cl)c(Cl)c1Cl)C1CCCN1C(=O)OCc1ccccc1` (centres undefined) the growth (SR leukemia) was 30.1% (inactive), the growth (RPMI-8226 leukemia) was 6.32% (active) and the growth (OVCAR-8 ovarian) was 34.7% (inactive). For the same compound, the growth (OVCAR-5 ovarian) was 94.9% (inactive), the growth (OVCAR-4 ovarian) was 51% (inactive) and the growth (SK-OV-3 ovarian) was 46.4% (inactive). The growth (IGROV1 ovarian) was 37.3% (inactive), the growth (OVCAR-3 ovarian) was 79.1% (inactive) and the growth (HS 578T breast) was 73.2% (inactive). For the same compound, the growth (NCI/ADR-RES ovarian) was 27.6% (inactive), the growth (T-47D breast) was 2.01% (active) and the growth (BT-549 breast) was 54.9% (inactive). The growth (MDA-MB-435 melanoma) was 84.2% (inactive), the growth (SW-620 colon) was 22.2% (inactive) and the growth (MCF7 breast) was 29.6% (inactive). For the same compound, the growth (HCT-116 colon) was 15.9% (inactive), the growth (HCC-2998 colon) was 49.1% (inactive) and the growth (KM12 colon) was 23.6% (inactive).

For `N=c1n(Cc2ccccc2)c(N)cc(=O)n1Cc1ccccc1`, the growth (SR leukemia) was 1.6% (active), the growth (RPMI-8226 leukemia) was 42.6% (inactive) and the growth (OVCAR-8 ovarian) was 20% (inactive). For the same compound, the growth (OVCAR-5 ovarian) was 68.8% (inactive), the growth (OVCAR-4 ovarian) was 34.1% (inactive) and the growth (SK-OV-3 ovarian) was 21.4% (inactive). For the same compound, the growth (IGROV1 ovarian) was 37.9% (inactive), the growth (OVCAR-3 ovarian) was 0.156% (active) and the growth (HS 578T breast) was -1.73% (active). The growth (NCI/ADR-RES ovarian) was 10.6% (inactive), the growth (T-47D breast) was 26.7% (inactive) and the growth (BT-549 breast) was 3.02% (active). For the same compound, the growth (MDA-MB-435 melanoma) was 37.2% (inactive), the growth (SW-620 colon) was 20.7% (inactive) and the growth (MCF7 breast) was 23.4% (inactive). The growth (HCT-116 colon) was 8.12% (active), the growth (HCC-2998 colon) was 67.4% (inactive) and the growth (KM12 colon) was 39.2% (inactive).

With `O=C(Nc1ccc(Oc2ccc(Nc3nc4ccccc4s3)cc2)cc1)Nc1ccc(Cl)c(C(F)(F)F)c1` the growth (SR leukemia) was 0.688% (active), the growth (RPMI-8226 leukemia) was -19.5% (active) and the growth (OVCAR-8 ovarian) was 6.28% (active). For the same compound, the growth (OVCAR-5 ovarian) was 23.6% (inactive), the growth (OVCAR-4 ovarian) was 17.7% (inactive) and the growth (SK-OV-3 ovarian) was 12.1% (inactive). For the same compound, the growth (IGROV1 ovarian) was 17% (inactive), the growth (OVCAR-3 ovarian) was -3.18% (active) and the growth (HS 578T breast) was 7.39% (active). The growth (NCI/ADR-RES ovarian) was 5% (active), the growth (T-47D breast) was 3.71% (active) and the growth (BT-549 breast) was -1.46% (active). The growth (MDA-MB-435 melanoma) was 0.432% (active), the growth (SW-620 colon) was 8.67% (active) and the growth (MCF7 breast) was 4.73% (active). The growth (HCT-116 colon) was 0.0223% (active), the growth (HCC-2998 colon) was 2.48% (active) and the growth (KM12 colon) was 0.448% (active).
